The panel holds about 79,000 compounds, 15% with a hit somewhere; the sample as a whole holds those more often. Values without a mark were called inactive. Active and inactive are the calls of the source. No stated cut-off is given here; in the data, active means growth inhibition above about 70%; inactive means the rest.

The nature of assay [1]: NCI Yeast Anticancer Drug Screen. Data for the rad50 strain (AID 155).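 Further: 0% = growth of vehicle-only cultures of the same strain.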 The settings on record: S. cerevisiae rad50 strain growth inhibition, hits give high values. In a few lines:
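Relative growth inhibition (compound vs vehicle) was measured in yeast with a defined repair-gene alteration.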

Assay [2] is described as follows: NCI Yeast Anticancer Drug Screen. Data for the mec2-1 strain (AID 157). Particulars: S. cerevisiae mec2-1 strain, hits give high values. The essentials: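 Readout is yeast growth inhibition, normalised to vehicle-treated controls, in the mec2-1 strain exposed to compound.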
Assay [3] is described as follows: NCI Yeast Anticancer Drug Screen. Data for the sgs1 mgt1 strain (AID 161).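 Further: 0% = growth of cultures given vehicle only.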 Particulars: S. cerevisiae sgs1 mgt1 strain, hits give high values. In a few lines:
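Percent growth inhibition was derived by comparing compound-exposed mutant yeast with vehicle-exposed cultures. The strain carries alterations in DNA damage repair.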

Assay [4] can be described thus: NCI Yeast Anticancer Drug Screen. Data for the cln2 rad14 strain (AID 165).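 Further: 0% = growth equal to vehicle treated cultures.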 Particulars: S. cerevisiae cln2 rad14 strain, hits give high values. The essentials: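 Relative to vehicle controls, growth inhibition of compound-treated cln2 rad14 yeast was recorded.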
Assay [5] can be described thus: NCI Yeast Anticancer Drug Screen. Data for the bub3 strain (AID 167). The settings on record: S. cerevisiae bub3 mutant strain, hits give high values. The essentials:
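Screening used yeast with an engineered genetic alteration affecting cell cycle control. Compound-exposed cultures were compared with vehicle cultures, and reduced growth was taken as inhibition.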

Assay [6] can be described thus: NCI Yeast Anticancer Drug Screen. Data for the mlh1 rad18 strain (AID 175). The settings on record: S. cerevisiae mlh1 rad18 strain growth inhibition, hits give high values. The essentials: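 Test agents were incubated with a yeast strain of defined genotype (DNA damage repair defect). Inhibition of growth was derived by comparison with vehicle-exposed cultures.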

The mark [7] stands for this setting: at 5.0 µM (retest, dose inferred, filed as 0.5).
Setting [8] is: at 50.0 µM (retest, dose inferred, filed as 5.0).

Consider `CCOC(=O)c1c(N)c(=O)n2c3c(cccc13)CC2`, for which the growth inhibition in assay [1] (setting [7]) was 0%; in assay [1] (setting [8]), 92% (active); in assay [1] (at 50.0 µM), 96.9% (active); in assay [2] (setting [7]), -2%; in assay [2] (setting [8]), 98% (active); in assay [2] (at 50.0 µM) it was 97.5% (active). Further, the growth inhibition was 0% in assay [3] (setting [7]); 99% (active) in assay [3] (setting [8]); 97.7% (active) in assay [3] (at 50.0 µM); 7% in assay [4] (setting [7]); 59% in assay [4] (setting [8]); 98.7% (active) in assay [4] (at 50.0 µM). Further, the growth inhibition in assay [5] (setting [7]) was -1%; in assay [5] (setting [8]), 79% (active); in assay [5] (at 50.0 µM), 96.8% (active); in assay [6] (setting [7]) it was 21%; in assay [6] (setting [8]) it was 98% (active); in assay [6] (at 50.0 µM) it was 98.6% (active).
In the case of `CC1=C(C)CC(C#N)(C#N)C(C#N)(C#N)C1`, the growth inhibition in assay [1] (setting [7]) was -12%; in assay [1] (setting [8]), 80% (active); in assay [1] (at 50.0 µM) it was 83.9% (active); in assay [2] (setting [7]) it was 10%; in assay [2] (setting [8]), 92% (active); in assay [2] (at 50.0 µM), 79.6% (active). For the same compound, the growth inhibition in assay [3] (setting [7]) was -13%; in assay [3] (setting [8]), 80% (active); in assay [3] (at 50.0 µM), 82.2% (active); in assay [4] (setting [7]), -18%; in assay [4] (setting [8]) it was 86% (active); in assay [4] (at 50.0 µM), 38.1%. Further, the growth inhibition in assay [5] (setting [7]) was 30%; in assay [5] (setting [8]), 97% (active); in assay [5] (at 50.0 µM), 58.7%; in assay [6] (setting [7]), 6%; in assay [6] (setting [8]), 97% (active); in assay [6] (at 50.0 µM) it was 75.3% (active).
Consider `C=CCCCCO/N=C/c1c2c(O)c3c(O)c(C)c4c(c3c1O)C(=O)C(C)(O/C=C/C(OC)C(C)C(OC(C)=O)C(C)C(O)C(C)C(O)C(C)/C=C/C=C(\C)C(=O)N2)O4` (stereo not given), for which the growth inhibition in assay [1] (setting [7]) was 44%; in assay [1] (setting [8]), 89% (active); in assay [1] (at 50.0 µM), 86.4% (active); in assay [2] (setting [7]), 44%; in assay [2] (setting [8]), 91% (active); in assay [2] (at 50.0 µM), 91.8% (active). The growth inhibition is 33% in assay [3] (setting [7]); 87% (active) in assay [3] (setting [8]); 66.8% in assay [3] (at 50.0 µM); 67% in assay [4] (setting [7]); 91% (active) in assay [4] (setting [8]); 88.3% (active) in assay [4] (at 50.0 µM). Besides, the growth inhibition is 49% in assay [5] (setting [7]); 93% (active) in assay [5] (setting [8]); 79.9% (active) in assay [5] (at 50.0 µM); 34% in assay [6] (setting [7]); 89% (active) in assay [6] (setting [8]); 85.3% (active) in assay [6] (at 50.0 µM).
With `CC[N+](C)(CC)CCCOC(=O)c1ccccc1Oc1ccc(C)cc1`, the growth inhibition in assay [1] (setting [7]) is 1%; in assay [1] (setting [8]), 0%; in assay [1] (at 50.0 µM) it was 75.5% (active); in assay [2] (setting [7]), -17%; in assay [2] (setting [8]), -8%; in assay [2] (at 50.0 µM), 13.8%. The growth inhibition in assay [3] (setting [7]) was -9%; in assay [3] (setting [8]) it was -7%; in assay [3] (at 50.0 µM), 21.9%; in assay [4] (setting [7]) it was -4%; in assay [4] (setting [8]), -6%; in assay [4] (at 50.0 µM) it was -0.85%. In addition, the growth inhibition in assay [5] (setting [7]) was 2%; in assay [5] (setting [8]), 42%; in assay [5] (at 50.0 µM), 12.8%; in assay [6] (setting [7]), 15%; in assay [6] (setting [8]), 3%; in assay [6] (at 50.0 µM), 14.9%.
`CCN(CC)C(C)(C)C(=O)/C=C/c1ccc(Cl)c(Cl)c1`: the growth inhibition in assay [1] (setting [7]) is 13%; in assay [1] (setting [8]), 97% (active); in assay [1] (at 50.0 µM) it was 92.7% (active); in assay [2] (setting [7]) it was 3%; in assay [2] (setting [8]) it was 97% (active); in assay [2] (at 50.0 µM) it was 99.2% (active). Besides, the growth inhibition in assay [3] (setting [7]) is 6%; in assay [3] (setting [8]), 97% (active); in assay [3] (at 50.0 µM), 82.7% (active); in assay [4] (setting [7]) it was -8%; in assay [4] (setting [8]) it was 96% (active); in assay [4] (at 50.0 µM), 47.9%. Also, the growth inhibition in assay [5] (setting [7]) is 5%; in assay [5] (setting [8]) it was 98% (active); in assay [5] (at 50.0 µM) it was 96% (active); in assay [6] (setting [7]), 0%; in assay [6] (setting [8]) it was 95% (active); in assay [6] (at 50.0 µM) it was 95% (active).
On to `CC(C)C[C@H](NC(=O)[C@H](Cc1ccccc1)NC(=O)c1cnccn1)B(O)O`, for which the growth inhibition in assay [1] (setting [7]) is 55%; in assay [1] (setting [8]), 87% (active); in assay [1] (at 50.0 µM), 55.8%; in assay [2] (setting [7]), 33%; in assay [2] (setting [8]) it was 70% (active); in assay [2] (at 50.0 µM), 30.4%. Further, the growth inhibition in assay [3] (setting [7]) is 52%; in assay [3] (setting [8]), 78% (active); in assay [3] (at 50.0 µM), 60.9%; in assay [4] (setting [7]), 76% (active); in assay [4] (setting [8]), 94% (active); in assay [4] (at 50.0 µM), 72.9% (active). The growth inhibition is 69% in assay [5] (setting [7]); 90% (active) in assay [5] (setting [8]); 72.6% (active) in assay [5] (at 50.0 µM); 55% in assay [6] (setting [7]); 79% (active) in assay [6] (setting [8]); 66.7% in assay [6] (at 50.0 µM).
Regarding `CC(=O)/C(=C\c1cccs1)C(=O)CCN(C)C`, the growth inhibition in assay [1] (setting [7]) is 11%; in assay [1] (setting [8]) it was 25%; in assay [1] (at 50.0 µM) it was 9.05%; in assay [2] (setting [7]) it was 15%; in assay [2] (setting [8]), 28%; in assay [2] (at 50.0 µM), 17.2%. The growth inhibition in assay [3] (setting [7]) was 10%; in assay [3] (setting [8]) it was 29%; in assay [3] (at 50.0 µM), 34%; in assay [4] (setting [7]), 20%; in assay [4] (setting [8]) it was 27%; in assay [4] (at 50.0 µM), 19.5%. The growth inhibition in assay [5] (setting [7]) is 4%; in assay [5] (setting [8]), 23%; in assay [5] (at 50.0 µM), -2.2%; in assay [6] (setting [7]), 22%; in assay [6] (setting [8]) it was 30%; in assay [6] (at 50.0 µM) it was 50.1%.
In the case of `CC1C/C(=N\N(C)C)C(C#N)(C#N)C1(C#N)C#N` (stereo not given), the growth inhibition in assay [1] (setting [7]) is 30%; in assay [1] (setting [8]), 99% (active); in assay [1] (at 50.0 µM) it was 81% (active); in assay [2] (setting [7]), 45%; in assay [2] (setting [8]), 99% (active); in assay [2] (at 50.0 µM) it was 81.1% (active). For the same compound, the growth inhibition in assay [3] (setting [7]) was 26%; in assay [3] (setting [8]) it was 97% (active); in assay [3] (at 50.0 µM) it was 66.5%; in assay [4] (setting [7]) it was 27%; in assay [4] (setting [8]) it was 79% (active); in assay [4] (at 50.0 µM), 37.8%. Further, the growth inhibition in assay [5] (setting [7]) is 47%; in assay [5] (setting [8]), 99% (active); in assay [5] (at 50.0 µM) it was 62.2%; in assay [6] (setting [7]) it was 59%; in assay [6] (setting [8]) it was 99% (active); in assay [6] (at 50.0 µM), 92% (active).
Take `CCCCC#CC(=O)OCCC`: the growth inhibition is -1% in assay [1] (setting [7]); 2% in assay [1] (setting [8]); 26.6% in assay [1] (at 50.0 µM); 0% in assay [2] (setting [7]); 2% in assay [2] (setting [8]); 15.8% in assay [2] (at 50.0 µM). Further, the growth inhibition in assay [3] (setting [7]) is 2%; in assay [3] (setting [8]), 2%; in assay [3] (at 50.0 µM), 22.4%; in assay [4] (setting [7]), -1%; in assay [4] (setting [8]), -1%; in assay [4] (at 50.0 µM), 85.5% (active). Besides, the growth inhibition in assay [5] (setting [7]) was 1%; in assay [5] (setting [8]), 0%; in assay [5] (at 50.0 µM), -22.4%; in assay [6] (setting [7]), -2%; in assay [6] (setting [8]) it was -1%; in assay [6] (at 50.0 µM) it was -9.75%.
`O=C(c1ccccc1)c1ccc(O)cc1O`: the growth inhibition in assay [1] (setting [7]) was -5%; in assay [1] (setting [8]) it was 49%; in assay [1] (at 50.0 µM) it was 85% (active); in assay [2] (setting [7]), -10%; in assay [2] (setting [8]) it was 24%; in assay [2] (at 50.0 µM), 84.5% (active). The growth inhibition is -5% in assay [3] (setting [7]); 15% in assay [3] (setting [8]); 88.5% (active) in assay [3] (at 50.0 µM); -4% in assay [4] (setting [7]); 2% in assay [4] (setting [8]); 26.4% in assay [4] (at 50.0 µM). The growth inhibition was -26% in assay [5] (setting [7]); -17% in assay [5] (setting [8]); 58.9% in assay [5] (at 50.0 µM); -9% in assay [6] (setting [7]); 12% in assay [6] (setting [8]); 72.1% (active) in assay [6] (at 50.0 µM).
